An excerpt weighted towards active compounds, which were near 2.6% of everything screened.
LGR2 inh: blocks bursicon-induced cAMP signaling via Drosophila LGR2 | HEK293 LGR2, CRE-luciferase, bursicon-stimulated, 4 h | inhibition, % at 9.99 µM | 0.35% of 380,000 active;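 active = drop in luminescence signal, shown as inhibition above about 50% in the replicate tests, limit read from the data, passing the limit was not always enough; inconclusive = probably only some replicates passing the limit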;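 note: agonist challenge used bursicon conditioned medium at about half maximal strength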
TWEAK Fn14 block: TWEAK-Fn14 signaling inhibition | TWEAK-stimulated Fn14 reporter cells, luciferase luminescence, 8 h | inhibition, % at 10 µM | 2% of 360,000 active | AID 1159606; in the data active = inhibition above about 50%
KKLEB tox: CF airway cell cytotoxicity counter-screen. KKLEB CF airway cells viability, ATPlite luminescence, overnight; stronger effect = lower value; cells stimulated with P. aeruginosa culture filtrate. activity change (cytotoxicity), % at 5 µM. 0.36% of 360,000 active;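 active = corrected activity change at or below -50% at 5 µM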
CF NFkB block: cystic fibrosis NF-kB activation inhibition. KKLEB NF-kB-GFP reporter, PAF-induced, GFP fluorescence overnight. inhibition, % at 5 µM. 0.86% of 360,000 active. AID 588850;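 active = at least 50% inhibition at 5 µM, scaled per plate between neutral and stimulator controls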;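 note: PAF is a Pseudomonas aeruginosa culture filtrate used as stimulus; plate controls were PAF-stimulated DMSO wells for no effect and unstimulated DMSO wells for full effect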
TROY signal inh: blocks TROY-dependent signaling in reporter cells; inhibition, % at 10 µM; AID 1347056; 0.98% of 360,000 active; Q293 LMP1-TROYcd NF-kB luciferase reporter, 4 h;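 active = compounds whose plate-normalised and pattern-corrected inhibition of the luciferase reporter signal at the single screening dose is 50% or more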
EWS-Fli block: blocks EWS/Fli oncoprotein-driven transcription; inhibition, % at 12.6 µM; 0.67% of 350,000 active; A673 NR0B1-luciferase reporter, viability-normalised;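 active = mean inhibition of at least 50% after viability correction, with every replicate also passing that limit; inconclusive = mean reaches 50% but only one of two replicates passes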;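 note: firefly luciferase signal divided by Alamar Blue viability fluorescence both relative to DMSO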
CF NFkB conf: CF NF-kB inhibition confirmation, single concentration; AID 602472; shares compounds with CF NFkB block; 64% of 1,300 active; inhibition, % at 5 µM; KKLEB CF airway cells, PAF-induced NF-kB-GFP fluorescence, overnight; in the data active = inhibition above about 40%;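 note: stimulus PAF is a Pseudomonas aeruginosa filtrate and not platelet activating factor; plate controls were DMSO wells with stimulus for no effect and unstimulated DMSO wells for full effect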
DNA binder FP: DNA binding small molecules; shares compounds with EWS-Fli block; salmon sperm DNA acridine orange fluorescence polarization; AC35, µM (titrated, usually from 68 µM), for the others: top-dose activity change, negative = DNA binding; 2% of 640 active;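 active = fitted curve reaches a 35% signal fall AC35 below twice the sample's top valid tested dose, actives reach about 48 µM in these data; inactive = the rest, including activity in the rising direction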;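 note: lower polarization ratio signals compound binding to DNA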
Numbers without * were called inactive.

C[C@H](NC(=O)C[C@@H]1CC[C@H](NC(=O)C2CCC2)[C@@H](CO)O1)c1ccccc1 was read as LGR2 inh 12.5 and EWS-Fli block -8.7.
For CC(C)NC(=O)Nc1ccc2c(c1)C(=O)N([C@@H](C)CO)C[C@@H](C)[C@H](CN(C)S(=O)(=O)c1ccc(F)cc1)OCCCC[C@@H](C)O2 the results were LGR2 inh 15.9 and EWS-Fli block -2.5.
`CNC[C@H]1OCCCC[C@@H](C)Oc2ccc(NC(=O)Nc3ccc(F)cc3)cc2C(=O)N([C@H](C)CO)C[C@H]1C` gave EWS-Fli block 2.7.
`O=c1c2ccccc2oc2cc(C#CC3(O)CCCCC3)ccc12` gave TWEAK Fn14 block 100.5*, KKLEB tox -42.5, CF NFkB block 4.5, TROY signal inh 87.3*, EWS-Fli block 76.6* and DNA binder FP 5.5%.
For CCn1cc(C(=O)NCc2cccs2)c(=O)c2ccc(C)nc21 the results were LGR2 inh 1.4, TWEAK Fn14 block 3.8, KKLEB tox -2.2, CF NFkB block -6.1 and TROY signal inh -6.0.
CCCNC(=O)C[C@H]1CC[C@@H]2[C@@H](COc3ccc(NC(=O)c4ccc(Cl)cc4)cc3C(=O)N2C)O1 was read as LGR2 inh 3.4 and EWS-Fli block -33.9.
`O=S(=O)(c1ccc(F)cc1)N1C[C@H]2[C@@H](c3ccccc31)[C@H](CO)N2Cc1ccccc1Cl` gave LGR2 inh 1.3, EWS-Fli block 59.6* and DNA binder FP -4.8%.
CN(C)c1ccc(N=Nc2nc3ccccc3n2C)cc1 was read as LGR2 inh 102.8*, TWEAK Fn14 block 104.1*, KKLEB tox -82.3*, CF NFkB block -18.9, TROY signal inh 90.0*, EWS-Fli block 86.4* and DNA binder FP -2.7%.
COc1ccc(OC)c(-c2nnc3n2N=C(c2ccc(OC)c(OC4CCOC4)c2)CS3)c1 (stereo unspecified) was read as LGR2 inh -0.5, TWEAK Fn14 block 21.5, KKLEB tox -10.1, CF NFkB block 53.6*, TROY signal inh 27.3, EWS-Fli block 59.1*, CF NFkB conf 64.7* and DNA binder FP -1.8%.
For COc1ccc(C2=NNC(=Nc3cc(S(=O)(=O)N(C)C)ccc3C)SC2)c(OC)c1 the results were LGR2 inh -6.0, TWEAK Fn14 block 29.8, KKLEB tox 3.7, CF NFkB block 13.9, TROY signal inh 14.0, EWS-Fli block 52.3* and DNA binder FP -18.6%.
Screening O=C1Nc2ccccc2C1=Nc1ccc(Br)cc1 returned LGR2 inh -4.6, TWEAK Fn14 block -14.0, KKLEB tox -3.3, CF NFkB block -0.7, TROY signal inh -48.2, EWS-Fli block 55.1* and DNA binder FP -14.0%.
`Cc1cccc(/C=C(\c2nc3ccccc3[nH]2)S(=O)(=O)c2ccccc2)c1` gave LGR2 inh inconclusive, TWEAK Fn14 block 74.8*, KKLEB tox -25.3, CF NFkB block 54.6*, TROY signal inh 10.0, EWS-Fli block 71.4*, CF NFkB conf -178.8 and DNA binder FP 4.5%.
`O=C(O)c1ccc2cc(-c3ccccc3)[nH]c2c1` gave TWEAK Fn14 block 97.8*, KKLEB tox 9.6, CF NFkB block -7.6, TROY signal inh 40.5, EWS-Fli block 63.9* and DNA binder FP -7.7%.
Cc1c(/C=C/C(=O)c2cccs2)cnn1C was read as TWEAK Fn14 block -19.9, KKLEB tox 11.1, CF NFkB block -5.1 and TROY signal inh -27.6.
`CC(C)c1ccc(OCc2cccc(C(=O)N/N=C/c3cccnc3)c2)cc1` gave LGR2 inh 45.4, TWEAK Fn14 block -12.9, KKLEB tox -10.5, CF NFkB block -37.2, TROY signal inh -7.2, EWS-Fli block 80.5* and DNA binder FP -4.1%.
For C[C@@H]1CN([C@H](C)CO)S(=O)(=O)c2ccc(C#CC(C)(C)O)cc2O[C@H]1CN(C)Cc1ccc(-c2ccccc2)cc1 the results were LGR2 inh 1.1, EWS-Fli block 57.9* and DNA binder FP -15.1%.
C[C@@H]1CCCCO[C@H](CN(C)Cc2ccncc2)[C@H](C)CN([C@H](C)CO)C(=O)c2cc(NS(=O)(=O)c3cccs3)ccc2O1 was read as LGR2 inh -4.8 and EWS-Fli block 4.3.
`C=C(C(=O)c1ccccc1)C(C)C(=C)C(=O)c1ccccc1` gave TWEAK Fn14 block 94.5*, KKLEB tox -36.9, CF NFkB block 56.6*, TROY signal inh 0.5, EWS-Fli block 72.6*, CF NFkB conf inactive and DNA binder FP -4.5%.
`Cc1cc(Br)ccc1N=C1C(=O)Nc2ccccc21` gave LGR2 inh 14.2, TWEAK Fn14 block -3.9, KKLEB tox 1.2, CF NFkB block -2.9, TROY signal inh -15.9, EWS-Fli block 55.1* and DNA binder FP -2.4%.
Screening COc1cccc(-c2cc(NC=O)c3ncc(-c4ccc(C(C)=O)cc4)n3c2)c1 returned LGR2 inh -35.4, TWEAK Fn14 block 31.8, KKLEB tox -44.2, CF NFkB block 59.0*, TROY signal inh 27.1, EWS-Fli block 51.8*, CF NFkB conf 62.7* and DNA binder FP -3.5%.
For C[C@@H]1CN([C@H](C)CO)C(=O)c2cccc(NC(=O)C3CC3)c2O[C@@H]1CN(C)Cc1ccc2c(c1)OCO2 the results were LGR2 inh -4.5 and EWS-Fli block -0.8.
`N#CC(C#N)=C1C=CC=CN1/C(=C\c1ccco1)C(=O)c1ccc(Cl)cc1` gave LGR2 inh 105.2*, TWEAK Fn14 block 97.3*, KKLEB tox -49.7, CF NFkB block 84.6*, TROY signal inh 85.5*, EWS-Fli block 86.1*, CF NFkB conf 10.0 and DNA binder FP 3.3%.
`Cc1noc(C)c1NC(=O)N[C@H]1CC[C@H](CC(=O)Nc2ccccc2)O[C@H]1CO` gave LGR2 inh 12.7 and EWS-Fli block 1.2.
`Nc1cc2c(cc1Br)[nH]c(=O)c1ccccc12` gave TWEAK Fn14 block 24.0, KKLEB tox -13.9, CF NFkB block 58.2*, TROY signal inh -6.6, EWS-Fli block 52.2*, CF NFkB conf -59.4 and DNA binder FP -2.3%.
Screening Cc1noc(C)c1C(=O)Nc1nc(-c2ccc(F)c(F)c2)cs1 returned LGR2 inh -6.3, TWEAK Fn14 block -1.0, KKLEB tox 4.0, CF NFkB block 6.9, TROY signal inh -5.7 and EWS-Fli block -10.1.
